Experimental findings from PubChem BioAssay (NCI) are described below.

The structures appear in SMILES notation. Compounds without any hit were thinned out: in the full panel of roughly 83,000, 20% have a hit.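 Assay: single dose, 48 h. Readout: percent growth (0 = no net growth; negative = cell death). Active: <10.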 Calls of active or inactive are those of the source.

This experiment deals with NCI-H522 lung. In words: NCI-60 one-dose screen, 48 h (100 = growth as untreated, 0 = no growth, -100 = all killed). As to conditions: 10 µM.
Take `Cc1ccc(CSc2nc(-c3ccc(F)cc3)c(C#N)c(=O)[nH]2)cc1`: the growth is 87.1% (inactive).

For `CCCn1c(O)c(N=Nc2nc(-c3cc4ccccc4oc3=O)cs2)c2cc(Br)ccc21`, the growth is 93.4% (inactive).

Turning to `CN1CCN(Cc2ccc(NC(=O)c3cncc(C#Cc4cnc5ccc(N[C@@H]6CCOC6)nn45)c3)cc2C(F)(F)F)CC1`, the growth was -71.6% (active).

For `c1ccc(C(=C(c2ccc(OCCN3CCCCC3)cc2)c2ccc(OCCN3CCCCC3)cc2)C2CCCC2)cc1`, the growth was -42.2% (active).

Consider `Cc1ccc(-c2cc(C(=O)N=Nc3c(O)[nH]c4ccccc34)c3ccccc3n2)cc1`, for which the growth is 56.6% (inactive).

For `N#Cc1c(NC(=O)c2ccc(C(F)(F)F)cc2)sc2c1CCC(=O)C2`, the growth was -57.3% (active).

For `CCOC(=O)C1NN(c2ccc(S(N)(=O)=O)cc2)c2nc3nc(-c4cccs4)cc(-c4cccs4)c3c(=O)n21` (stereo not given), the growth is 77.2% (inactive).

In the case of `Cc1ccc(-c2cc(C(=O)N=Nc3c(O)[nH]c4ccc(Br)cc34)c3ccccc3n2)cc1`, the growth is 78.7% (inactive).

For `CC1(c2ccccc2)NC(=O)N(CC(=O)Nc2ccc(C(=O)/C=C/c3ccc(Cl)cc3)cc2)C1=O` (stereo not given), the growth is 41.4% (inactive).

In the case of `O=C(N/N=C/c1ccc(-c2cccc([N+](=O)[O-])c2)o1)c1[nH]c2ccc(Br)cc2c1-c1ccccc1`, the growth was -48.4% (active).

`CN(C)c1ccc(/C=C/c2nc3ccccc3c(=O)n2CC(=O)Nc2ccc(Cl)cc2)cc1`: the growth is 77.9% (inactive).

As to `CCCSc1nc(NC2CC2)c(C#N)c(-c2ccc(OC)cc2)n1`, the growth is 93.3% (inactive).

For the compound `C=C1CCC2C3(C)COC(c4c(F)cccc4F)OC3CCC2(C)C1CC(O)C1=CCOC1=O` (stereo not given), the growth was -33.8% (active).

With `O=C(N=Nc1c(O)[nH]c2ccc(Br)cc12)c1ccc2nc(-c3ccccc3)[nH]c2c1`, the growth is -79% (active).

`CS(=O)(=O)Nc1ccc(-c2ccc3c(c2)ncn3-c2ccc(NC(=O)Nc3ccc(Br)cc3)cc2)cc1`: the growth was -23.4% (active).

For `COC1=C[C@@]23CCC(=O)N2CCc2cc4c(cc2[C@H]3[C@H]1OC(=O)C(C)(C)O)OCO4`, the growth was 95.6% (inactive).

Regarding `Cc1cc(C)nc(/N=C(\N)Nc2ccc(S(=O)(=O)Nc3nc(C)cc(C)n3)cc2)n1`, the growth is 98.4% (inactive).

For the compound `CC(=O)NS(=O)(=O)c1ccc(NC(=O)CSC2=NC(c3ccccc3)C(C(C)=O)=C(C)N2)cc1` (stereo not given), the growth is 98.4% (inactive).

`COc1cc2c3c(n(CCCNCCO)c(=O)c2cc1OC)-c1nc2c(cc1C3=O)OCO2`: the growth was 2.99% (active).

For the compound `C/C(=C\CC/C=C(\C)CC/C=C(\C)CC[C@@H](O)C(C)(C)O)CC/C=C(\C)CC[C@@H](O)C(C)(C)O`, the growth is 21.8% (inactive).

With `C=CC(=O)Nc1nc(-c2cccc(NS(=O)(=O)c3cccc4c(N(C)C)cccc34)c2)cs1`, the growth is -76.9% (active).

As to `O=C(Nc1ccc(Cl)c(C(F)(F)F)c1)c1cncc(C#Cc2cnc3ccc(N4CCOCC4)nn23)c1`, the growth was -11.3% (active).

As for `O=C(c1ccccc1)n1ccc(-c2cc3cc(Br)ccc3oc2=O)n1`, the growth is 1.16% (active).

On to `Clc1ccc(/C=N/Nc2ncnc3sc4c(c23)CCN(Cc2ccccc2)C4)cc1`, for which the growth was 1.08% (active).

In the case of `Nc1cc(-c2cccc(C(=O)NCc3ccc4c(c3)OCO4)c2)ccn1`, the growth was 84.4% (inactive).
